What all share (assay): NCI-60 one-dose screen, 48 h (100 = growth as untreated, 0 = no growth, -100 = all killed)
One experiment deals with DU-145 prostate. As to conditions: 10 µM unless noted.
The test system of the next experiment is K-562 leukemia. As to conditions: 10 µM unless noted.
The next experiment has as its system MALME-3M melanoma. As to conditions: 10 µM unless noted.
For the next experiment, the system named is MDA-MB-231 breast. The following applies: 10 µM unless noted.
For a further experiment, the system named is RXF 393 renal. As to conditions: 10 µM unless noted.
Another experiment concerns SF-268 CNS. The following applies: 10 µM unless noted.
The next experiment relates to SF-295 CNS. As to conditions: 10 µM unless noted.
The subject of a further experiment is SF-539 CNS. As to conditions: 10 µM unless noted.
In the next experiment the test system is UACC-257 melanoma. The following applies: 10 µM unless noted.
A further experiment deals with M14 melanoma. As to conditions: 10 µM unless noted.
Another experiment has as its system HCT-15 colon. The following applies: 10 µM unless noted.
In a further experiment the test system is HT29 colon. As to conditions: 10 µM unless noted.
The next experiment relates to SNB-19 CNS. As to conditions: 10 µM unless noted.
In the next experiment the test system is U251 CNS. As to conditions: 10 µM unless noted.
A further experiment deals with PC-3 prostate. As to conditions: 10 µM unless noted.
The subject of a further experiment is SK-MEL-5 melanoma. The following applies: 10 µM unless noted.
The test system of the next experiment is UACC-62 melanoma. The following applies: 10 µM unless noted.
In the next experiment the test system is LOX IMVI melanoma. As to conditions: 10 µM.
In a further experiment the test system is SK-MEL-28 melanoma. The following applies: 10 µM unless noted.

SMILES strings stand for the structures. About 83,000 compounds went through this panel and 20% of them were active in at least one assay; those are over-represented in the sample as a whole.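 The test compound was applied at a single concentration to cells in 96-well plates for 48 hours, and percent growth was recorded.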 Values without a mark were called inactive. Activity calls are given as the source filed them. Rule for the calls: active = growth percent below 10; inactive = the rest.

With `COc1ccc(/C=C/c2nc3ccccc3c(=O)n2CC(=O)Nc2ccc(OC)cc2)cc1`, the growth with DU-145 prostate is 77.2%; in the experiment with K-562 leukemia, 95.3%; with MALME-3M melanoma, 73.7%; with MDA-MB-231 breast, 27.3%; in the experiment on RXF 393 renal, 70.5%; in the experiment on SF-268 CNS, 71.4%. For the same molecule, the growth was 74.6% with SF-295 CNS; -18.5% (active) in the experiment on SF-539 CNS; 103% in the experiment with UACC-257 melanoma; 90.3% with M14 melanoma; 88.4% in the experiment on HCT-15 colon; 72.9% in the experiment on HT29 colon. The growth with SNB-19 CNS was 51.9%; in the experiment with U251 CNS, 25.6%; in the experiment on PC-3 prostate it was 46.1%; in the experiment with SK-MEL-5 melanoma, 92.3%; with UACC-62 melanoma it was 74.7%; in the experiment with LOX IMVI melanoma it was 64.8%. In the experiment on SK-MEL-28 melanoma, the growth was 103%.
For the molecule `Cc1ccccc1[C@H]1C(C(=O)c2ccc(Cl)cc2)C2(N[C@@H]1c1ccccc1)C(=O)Nc1ccccc12` (some centres not stated), the growth with DU-145 prostate is -34.4% (active); in the experiment with K-562 leukemia, -21% (active); with MALME-3M melanoma, -64.7% (active); with MDA-MB-231 breast, -60.4% (active); in the experiment on RXF 393 renal it was -66% (active); in the experiment with SF-268 CNS, -12.5% (active). Besides, the growth in the experiment with SF-295 CNS was -19% (active); in the experiment on SF-539 CNS, -69.5% (active); in the experiment on UACC-257 melanoma, -16.4% (active); in the experiment with M14 melanoma it was -77.9% (active); with HCT-15 colon it was -14% (active); in the experiment with HT29 colon, -88.7% (active). The growth is 16.2% in the experiment on SNB-19 CNS; -58.1% (active) in the experiment on U251 CNS; -22.6% (active) in the experiment on PC-3 prostate; -72.2% (active) with SK-MEL-5 melanoma; -83.5% (active) in the experiment with UACC-62 melanoma; -100% (active) in the experiment on LOX IMVI melanoma. Further, the growth in the experiment on SK-MEL-28 melanoma was -34.3% (active).
In the case of `CC(C)c1sc(NC(=O)c2cc(NC(=O)c3cc(NC(=O)c4cscn4)cn3C)cn2C)nc1C(=O)NCCCN(C)C`, the growth in the experiment with DU-145 prostate was 16.4%; in the experiment with K-562 leukemia it was 8.89% (active); with MALME-3M melanoma it was -51.7% (active); in the experiment with MDA-MB-231 breast it was -33.3% (active); with RXF 393 renal, -47.2% (active); in the experiment on SF-268 CNS, 16.3%. The growth in the experiment with SF-295 CNS is 58.7%; in the experiment on SF-539 CNS it was -33.6% (active); with UACC-257 melanoma it was 7.52% (active); in the experiment with M14 melanoma it was 45%; with HCT-15 colon, 98.6%; with HT29 colon, 2.45% (active). Moreover, the growth is -9.66% (active) in the experiment on SNB-19 CNS; -38.4% (active) in the experiment with U251 CNS; -26.3% (active) in the experiment with PC-3 prostate; -3.44% (active) in the experiment on SK-MEL-5 melanoma; -73.5% (active) with UACC-62 melanoma; -94% (active) in the experiment on LOX IMVI melanoma. Further, in the experiment with SK-MEL-28 melanoma, the growth is -16.3% (active).
`Cn1cc(-c2cc3nc(-c4cn(C)c5ncc(Br)cc45)cc(N)n3n2)c2ccccc21`: the growth is 16.1% in the experiment with DU-145 prostate; -30% (active) in the experiment on K-562 leukemia; -85.2% (active) in the experiment with MALME-3M melanoma; -64.7% (active) in the experiment on MDA-MB-231 breast; -74% (active) with RXF 393 renal; 11.8% in the experiment with SF-268 CNS. In addition, the growth was -60.2% (active) in the experiment on SF-295 CNS; -90.2% (active) with SF-539 CNS; -77.4% (active) in the experiment on UACC-257 melanoma; -72.6% (active) in the experiment with M14 melanoma; -23.3% (active) in the experiment on HCT-15 colon; -86.1% (active) in the experiment with HT29 colon. Further, the growth with SNB-19 CNS was -27% (active); with U251 CNS it was -68.8% (active); in the experiment with PC-3 prostate it was -15.5% (active); in the experiment with SK-MEL-5 melanoma, -94% (active); with UACC-62 melanoma, -83.2% (active); with LOX IMVI melanoma it was -100% (active). In the experiment with SK-MEL-28 melanoma, the growth is -91.6% (active).
Consider `COc1ccc2c(c1)c(-c1cc3nc(-c4cn(C)c5ncccc45)cc(N)n3n1)cn2C`, for which the growth in the experiment with DU-145 prostate is -27.2% (active); in the experiment with K-562 leukemia it was -31.2% (active); with MALME-3M melanoma, -95.3% (active); in the experiment with MDA-MB-231 breast, -82.8% (active); in the experiment with RXF 393 renal, -77.3% (active); with SF-268 CNS, 11.9%. The growth in the experiment on SF-295 CNS was -79.4% (active); in the experiment with SF-539 CNS, -95.8% (active); in the experiment with UACC-257 melanoma, -78.7% (active); in the experiment with M14 melanoma, -84.3% (active); in the experiment on HCT-15 colon it was -57.7% (active); with HT29 colon, -95.5% (active). Besides, the growth is 22.3% in the experiment with SNB-19 CNS; -67% (active) in the experiment with U251 CNS; -1.31% (active) in the experiment on PC-3 prostate; -100% (active) in the experiment on SK-MEL-5 melanoma; -89.8% (active) with UACC-62 melanoma; -100% (active) in the experiment with LOX IMVI melanoma. Further, the growth with SK-MEL-28 melanoma was -97.2% (active).
Turning to `Clc1cccc(N/N=C/c2c[nH]c3ccc(Br)cc23)n1`, the growth with DU-145 prostate was 64.1%; in the experiment on K-562 leukemia, -26% (active); in the experiment on MALME-3M melanoma, 39%; in the experiment with MDA-MB-231 breast, -67.7% (active); in the experiment on RXF 393 renal, 31.6%; in the experiment on SF-268 CNS, 40.8%. For the same molecule, the growth with SF-295 CNS was -9.75% (active); with SF-539 CNS, -1.26% (active); with UACC-257 melanoma it was 57.6%; in the experiment with M14 melanoma it was 15.2%; in the experiment on HCT-15 colon it was 22.3%; in the experiment with HT29 colon, 23.6%. The growth was 20.5% in the experiment with SNB-19 CNS; 17.1% in the experiment on U251 CNS; 7.77% (active) with PC-3 prostate; 40.3% in the experiment with SK-MEL-5 melanoma; 1.6% (active) in the experiment with UACC-62 melanoma; -60.9% (active) with LOX IMVI melanoma. In the experiment on SK-MEL-28 melanoma, the growth was 49.1%.
As for `Cc1ccccc1[C@H]1C(C(=O)c2ccc(Cl)cc2)C2(N[C@@H]1c1ccccc1)C(=O)Nc1ccc(Cl)cc12` (some centres not stated), the growth in the experiment on DU-145 prostate is 5.12% (active); in the experiment on K-562 leukemia it was -2.2% (active); in the experiment with MALME-3M melanoma, -33.3% (active); in the experiment with MDA-MB-231 breast, -72.2% (active); in the experiment on RXF 393 renal, -67.7% (active); with SF-268 CNS it was 29.3%. Further, the growth is -22.5% (active) in the experiment with SF-295 CNS; -58.1% (active) with SF-539 CNS; 4.82% (active) in the experiment on UACC-257 melanoma; -78.4% (active) in the experiment on M14 melanoma; -69.1% (active) with HCT-15 colon; -88.5% (active) with HT29 colon. Moreover, the growth was 17.4% in the experiment with SNB-19 CNS; -82.9% (active) in the experiment with U251 CNS; -26.9% (active) with PC-3 prostate; 0.559% (active) in the experiment with SK-MEL-5 melanoma; -55.5% (active) in the experiment with UACC-62 melanoma; -100% (active) in the experiment on LOX IMVI melanoma. Also, the growth in the experiment on SK-MEL-28 melanoma is -23.4% (active).
Turning to `CC(=O)/C=C/c1cccc2c1C(=O)NC(C)(c1cc3cc(Br)ccc3oc1=O)N2` (configuration not stated), the growth in the experiment on DU-145 prostate is 19.1%; in the experiment with K-562 leukemia it was 0.91% (active); in the experiment on MALME-3M melanoma, 31.3%; with MDA-MB-231 breast it was 18%; in the experiment on RXF 393 renal it was -12.9% (active); with SF-268 CNS it was 56.1%. The growth is 39% in the experiment with SF-295 CNS; 19.2% in the experiment on SF-539 CNS; 27.2% in the experiment with UACC-257 melanoma; 31.4% in the experiment with M14 melanoma; 14.6% in the experiment with HCT-15 colon; 27.6% with HT29 colon. Moreover, the growth is 51.8% with SNB-19 CNS; 18.6% in the experiment with U251 CNS; 21.6% in the experiment on PC-3 prostate; 13.1% in the experiment with SK-MEL-5 melanoma; 13% in the experiment on UACC-62 melanoma; 14.8% in the experiment on LOX IMVI melanoma. Besides, in the experiment on SK-MEL-28 melanoma, the growth was 58.8%.

Source of the values: PubChem BioAssay (NCI).
